The results in this text go back to PubChem BioAssay (NCATS).

Inconclusive results are not listed. Values without a mark were called inactive. Calls come from the whole dose curve.
% is set by controls: 0 for no effect and ±100 for the full control effect.

The test in a line: qHTS Assay for Lipid Storage Modulators (AID 1519). The following applies: Drosophila S3 cells, BODIPY lipid droplet/cell ratio, laser cytometry; at 57.5 µM (top of the series); cells loaded with oleic acid. Summed up:
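Cells seeded at 5,000 per well were treated with compounds over a concentration series and loaded with oleic acid (400 uM, as added). Lipid droplet fluorescence (488 nm excitation, 500-530 nm channel) was read by laser-scanning cytometry and normalized to 20 uM Triacsin C.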
Turning to `CS(=O)(=O)N1CCC2(CCCN(Cc3ccncc3)C2)CC1`, the activity change, negative = inhibition was 6.09%.

Consider `c1ccc(CN2CC[C@@]3(CCCNC3)C2)cc1`, for which the activity change, negative = inhibition was 3.83%.

As to `O=C(c1ccncc1)N1CCC[C@@]2(CCN(Cc3nccs3)C2)C1`, the activity change, negative = inhibition is 3.49%.

In the case of `COc1c2c(cc3c1OCO3)CC[N+](C)=C2`, the activity change, negative = inhibition is 10.8%.

`c1cc(CN2CC3(CCNCC3)C2)ccn1`: the activity change, negative = inhibition was 2.64%.

Regarding `c1csc(CN2CC[C@@]3(CCCNC3)C2)n1`, the activity change, negative = inhibition is 0.956%.

`COC(=O)N1CCC2(CCCN(C)C2)CC1`: the activity change, negative = inhibition is 0.789%.

As to `c1ccc(CN2CCC3(CCNCC3)CC2)cc1`, the activity change, negative = inhibition is 1.99%.

For `Cc1noc(C)c1C(=O)N1CCC2(CCCN(CC(C)C)C2)CC1`, the activity change, negative = inhibition was 1.67%.

In the case of `CN1CC[C@@]2(CCCN(C(=O)c3ccncc3)C2)C1`, the activity change, negative = inhibition is 0.0036%.

In the case of `c1cnc(N2CCCC3(CCNCC3)C2)nc1`, the activity change, negative = inhibition is 7.13%.

For `c1ccc(N2CC3(CCNCC3)C2)cc1`, the activity change, negative = inhibition was 3.32%.

As to `CN1CC[C@@]2(CCCN(C(=O)Oc3ccccc3)C2)C1`, the activity change, negative = inhibition is 2.41%.

For `c1csc(CN2CCC3(CCNCC3)CC2)n1`, the activity change, negative = inhibition is -2.74%.

Take `O=C(Nc1ccccc1)N1CC[C@@]2(CCCN(C(=O)Oc3ccccc3)C2)C1`: the activity change, negative = inhibition was 8.84%.

`O=C(c1csnn1)N1CCC2(CC1)CN(Cc1ccncc1)C2`: the activity change, negative = inhibition was 4.72%.

For `CC(C)NC(=O)N1CC[C@@]2(CCCNC2)C1`, the activity change, negative = inhibition was 0.953%.

As to `c1ccc(N2CC3(CCNCC3)C2)nc1`, the activity change, negative = inhibition was -0.659%.

On to `CC(C)NC(=O)N1CCC2(CC1)CCN(C(=O)Oc1ccccc1)CC2`, for which the activity change, negative = inhibition is 2.9%.
